Test results: PubChem BioAssay (EPA / NIEHS)
Inconclusive results are not listed. The source made the active and inactive calls. How the source made its calls: active means hit-call score of the fitted dose curve at least 0.9, where 1 is the maximum; inconclusive means response in the unintended direction; inactive means score below 0.9.

How the values were obtained:
[1] = target: guinea pig Bradykinin Receptor B2 (BK2), BDKRB2 (gene 100135486) (UniProt O70526); experiment: NVS_GPCR_gBK2: NovaScreen (NVS) G Protein-Coupled Receptor Assay for guinea pig Bradykinin Receptor B2 (BK2) (AID 2283292)
In short: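 Radioligand displacement on guinea pig ileum membranes for 1 h, read by filter-based scintillation counting; loss of signal relative to DMSO. Compounds were screened in duplicate at 25 uM, and those passing the threshold were retested in concentration-response up to 50 uM.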

[2] = target: mouse Cholecystokinin, CCK2 Receptor (CCKB), Cckbr (gene 12426) (UniProt P56481); experiment: NVS_GPCR_mCKKBCentral: NovaScreen (NVS) G Protein-Coupled Receptor Assay for mouse Cholecystokinin, CCK2 Receptor (CCKB) (AID 2283293)
In short: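 Radioligand displacement binding on mouse forebrain membranes, 2 h exposure, filter-based scintillation counting. Primary screen in duplicate at 25 uM; actives (e.g. ≥30% inhibition) retested in concentration-response up to 50 uM; loss of binding signal relative to DMSO.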

[3] = target: rat Adrenergic, Alpha 1, Non-selective Receptor (Adra1), Adra1a (gene 29412) (UniProt P43140); experiment: NVS_GPCR_rAdra1_NonSelective: NovaScreen (NVS) G Protein-Coupled Receptor Assay for rat Adrenergic, Alpha 1, Non-selective Receptor (Adra1) (AID 2283289)
In short: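 Rat forebrain membranes; radioligand displacement read by filter-based scintillation counting 1 h after dosing. Primary screen in duplicate at 25 uM; hits (e.g. ≥30% inhibition) rerun as concentration–response to 50 uM max. Fitted versus DMSO.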

[4] = target: human Opioid Receptor Mu (Opiate Mu), OPRM1 (gene 4988) (UniProt P35372); experiment: NVS_GPCR_hOpiate_mu: NovaScreen (NVS) G Protein-Coupled Receptor Assay for human Opioid Receptor Mu (Opiate Mu) (AID 2283290);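 further: hits lower bound tracer signal versus DMSO meaning displacement of the ligand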
In short: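 Here, radioligand binding to CHO-extracted receptor was measured after 2.5 h using filter-based scintillation detection. Initial single-concentration screening used 25 uM in duplicate with plate controls; confirmed actives went to concentration-response testing.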

[5] = target: rat Serotonin, 5-Hydroxytryptamine Receptor (5HT), Non-Selective Binding, Htr1a (gene 24473) (UniProt P19327); experiment: NVS_GPCR_r5HT_NonSelective: NovaScreen (NVS) G Protein-Coupled Receptor Assay for rat Serotonin, 5-Hydroxytryptamine Receptor (5HT), Non-Selective Binding (AID 2283295)
In short: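 Radioligand displacement on rat cortical membranes, 1 h incubation, filter-based scintillation counting. Primary duplicates at 25 uM, actives retested in concentration series; loss of signal fitted against DMSO as baseline.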

[6] = target: rat Adrenergic, Alpha 1A Receptor (Adra1A), Adra1a (gene 29412) (UniProt P43140); experiment: NVS_GPCR_rAdra1A: NovaScreen (NVS) G Protein-Coupled Receptor Assay for rat Adrenergic, Alpha 1A Receptor (Adra1A) (AID 2283296)
In short: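 Rat cortical membranes pretreated with chlorethyl clonidine; competitive radioligand displacement, 1 h. Filter-based scintillation counting. Primary screen in duplicate at 25 uM, actives followed in concentration series.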

[7] = system: rat Adrenergic, Alpha 1B Receptor (Adra1B), gene 24173; experiment: NVS_GPCR_rAdra1B: NovaScreen (NVS) G Protein-Coupled Receptor Assay for rat Adrenergic, Alpha 1B Receptor (Adra1B) (AID 2283297)
In short: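 Rat liver membranes, radioligand displacement with filter-based scintillation detection, 1 h incubation. Primary screen in duplicate at 25 uM; actives retested in concentration series; activity relative to DMSO.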

[8] = target: rat Adrenergic Receptor, Beta (Adrb), Non-selective Binding, Adrb1 (gene 24925) (UniProt P18090); experiment: NVS_GPCR_rAdrb_NonSelective: NovaScreen (NVS) G Protein-Coupled Receptor Assay for rat Adrenergic Receptor, Beta (Adrb), Non-selective Binding (AID 2283298)
In short: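 Non-selective beta-adrenergic radioligand binding in rat cortical membranes, 1 h incubation, filter-based scintillation read-out. Primary screen 25 uM in duplicate; hits retested in concentration-response up to 50 uM, DMSO baseline.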

[9] = target: guinea pig Serotonin, 5-Hydroxytryptamine Receptor 4 (5HT4), HTR4 (gene 100135548) (UniProt O70528); experiment: NVS_GPCR_g5HT4: NovaScreen (NVS) G Protein-Coupled Receptor Assay for guinea pig Serotonin, 5-Hydroxytryptamine Receptor 4 (5HT4) (AID 2283294)
In short: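 Guinea pig striatal membranes; radioligand competitive displacement, filtration and scintillation counting after 1 h. Primary screen in duplicate at 25 uM; actives then tested in concentration series; loss of binding signal fitted relative to DMSO.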

[10] = target: rat Adrenergic Receptor, Alpha 2 (Adra2), Non-selective Binding, Adra2a (gene 25083) (UniProt P22909); experiment: NVS_GPCR_rAdra2_NonSelective: NovaScreen (NVS) G Protein-Coupled Receptor Assay for rat Adrenergic Receptor, Alpha 2 (Adra2), Non-selective Binding (AID 2283299)
Protocol: NVS_GPCR_rAdra2_NonSelective is a biochemical, single-readout assay that uses extracted gene-proteins from Rat cortical membranes in a tissue-based cell-free assay. Measurements were taken 1.25 hours after chemical dosing in a 48-well plate.NVS_GPCR_rAdra2_NonSelective is one of one assay component(s) measured or calculated from the NVS_GPCR_rAdra2_NonSelective assay. It is designed to make measurements of radioligand binding, a form of binding reporter, as detected with scintillation counting signals by Filter-based radiodetection technology.Data from the assay component NVS_GPCR_rAdra2_NonSelective was analyzed into 1 assay endpoint. This assay endpoint, NVS_GPCR_rAdra2_NonSelective, was analyzed in the positive analysis fitting direction relative to DMSO as the negative control and baseline of activity. Using a type of binding reporter, loss-of-signal activity can be used to understand changes in the binding as they relate to the gene Adra2a. Furthermore, this assay endpoint can be referred to as a primary readout, because the performed assay has only produced 1 assay endpoint. To generalize the intended target to other relatable targets, this assay endpoint is annotated to the gpcr intended target family, where the subfamily is rhodopsin-like receptor.
Binding assays used specific radioligands (tritiated, iodinated) with non-radioactive competitive displacement ligands in agonist or antagonist protocols (as indicated) and various reference compounds and inhibitors to titrate specific binding to receptors and transporters. Most enzyme assays (CYPs, kinases, phosphatases, proteases, HDACs) used recombinant protein and specific substrates (fluorescence mostly, some colorimetric and radioactive) and inhibitors, followed by a biochemical separation of substrate and product. All assays for the biochemical HTS were initially run in duplicate at a single concentration (10 uM for CYP450 assays and 25 uM for all others). […] Each assay was run with positive and negative controls, and concurrent controls on every plate. […]

guinea pig Bradykinin Receptor B2 (BK2), BDKRB2 (gene 100135486), sequence (O70526 whole entry, looked up): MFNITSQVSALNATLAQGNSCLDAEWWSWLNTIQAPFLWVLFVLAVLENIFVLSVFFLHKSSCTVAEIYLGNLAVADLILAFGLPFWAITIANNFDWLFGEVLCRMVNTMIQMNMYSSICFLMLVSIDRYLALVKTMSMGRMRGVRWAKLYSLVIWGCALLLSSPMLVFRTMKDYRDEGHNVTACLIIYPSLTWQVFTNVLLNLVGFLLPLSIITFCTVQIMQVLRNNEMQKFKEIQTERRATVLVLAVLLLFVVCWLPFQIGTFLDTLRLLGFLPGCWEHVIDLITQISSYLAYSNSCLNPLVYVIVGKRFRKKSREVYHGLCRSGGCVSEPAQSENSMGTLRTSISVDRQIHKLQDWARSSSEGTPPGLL
human Opioid Receptor Mu (Opiate Mu), OPRM1 (gene 4988), sequence (P35372 whole entry, looked up): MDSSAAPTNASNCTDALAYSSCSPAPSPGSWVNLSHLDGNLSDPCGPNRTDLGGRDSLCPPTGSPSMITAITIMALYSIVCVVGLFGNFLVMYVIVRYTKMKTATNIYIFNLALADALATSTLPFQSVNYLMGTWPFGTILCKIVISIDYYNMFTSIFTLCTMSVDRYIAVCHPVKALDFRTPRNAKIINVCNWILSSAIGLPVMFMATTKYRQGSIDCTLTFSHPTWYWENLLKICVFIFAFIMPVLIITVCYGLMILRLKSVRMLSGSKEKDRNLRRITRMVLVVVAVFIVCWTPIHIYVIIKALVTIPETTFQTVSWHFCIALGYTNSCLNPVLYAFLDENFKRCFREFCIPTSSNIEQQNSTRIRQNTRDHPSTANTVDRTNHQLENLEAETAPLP
rat Adrenergic, Alpha 1A Receptor (Adra1A), Adra1a (gene 29412), sequence (P43140 whole entry, looked up): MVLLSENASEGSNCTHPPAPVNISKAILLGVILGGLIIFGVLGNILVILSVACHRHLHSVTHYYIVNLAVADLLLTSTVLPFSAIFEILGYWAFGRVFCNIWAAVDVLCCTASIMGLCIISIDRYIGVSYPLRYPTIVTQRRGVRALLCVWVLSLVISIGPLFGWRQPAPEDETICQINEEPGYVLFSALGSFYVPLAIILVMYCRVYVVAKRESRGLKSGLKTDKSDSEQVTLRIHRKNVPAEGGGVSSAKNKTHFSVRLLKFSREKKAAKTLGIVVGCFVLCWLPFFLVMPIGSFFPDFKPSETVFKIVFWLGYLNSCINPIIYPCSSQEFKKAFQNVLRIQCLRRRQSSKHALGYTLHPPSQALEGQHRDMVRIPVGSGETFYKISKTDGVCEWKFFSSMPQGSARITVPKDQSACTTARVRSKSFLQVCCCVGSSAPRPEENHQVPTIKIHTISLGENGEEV
rat Adrenergic, Alpha 1, Non-selective Receptor (Adra1), Adra1a (gene 29412), sequence (P43140 whole entry, looked up): as above
rat Adrenergic Receptor, Alpha 2 (Adra2), Non-selective Binding, Adra2a (gene 25083), sequence (P22909 whole entry, looked up): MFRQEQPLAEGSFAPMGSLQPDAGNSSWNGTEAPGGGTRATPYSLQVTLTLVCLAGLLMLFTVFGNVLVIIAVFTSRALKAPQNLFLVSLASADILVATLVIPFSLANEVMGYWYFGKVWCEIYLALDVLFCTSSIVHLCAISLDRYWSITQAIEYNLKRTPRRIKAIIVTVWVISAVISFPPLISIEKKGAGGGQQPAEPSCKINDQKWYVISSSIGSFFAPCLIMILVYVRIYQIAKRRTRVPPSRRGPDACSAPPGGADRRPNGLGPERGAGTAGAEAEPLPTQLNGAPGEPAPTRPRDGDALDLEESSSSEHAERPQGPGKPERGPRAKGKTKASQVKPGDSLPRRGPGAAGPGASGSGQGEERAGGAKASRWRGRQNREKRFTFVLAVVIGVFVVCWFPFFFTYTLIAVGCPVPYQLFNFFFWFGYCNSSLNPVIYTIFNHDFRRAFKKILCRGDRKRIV
rat Adrenergic Receptor, Beta (Adrb), Non-selective Binding, Adrb1 (gene 24925), sequence (P18090 whole entry, looked up): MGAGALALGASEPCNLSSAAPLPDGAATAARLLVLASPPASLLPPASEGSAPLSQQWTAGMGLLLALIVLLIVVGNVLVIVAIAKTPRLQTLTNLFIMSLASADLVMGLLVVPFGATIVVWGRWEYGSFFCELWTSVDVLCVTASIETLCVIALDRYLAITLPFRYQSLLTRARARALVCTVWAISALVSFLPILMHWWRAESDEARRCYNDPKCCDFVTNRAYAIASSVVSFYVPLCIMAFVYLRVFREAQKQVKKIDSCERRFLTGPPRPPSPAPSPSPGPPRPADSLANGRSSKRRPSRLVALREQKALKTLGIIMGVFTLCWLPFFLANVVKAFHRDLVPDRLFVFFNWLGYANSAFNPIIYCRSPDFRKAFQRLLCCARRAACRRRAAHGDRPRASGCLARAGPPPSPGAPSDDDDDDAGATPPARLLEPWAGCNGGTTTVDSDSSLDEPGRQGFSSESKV
guinea pig Serotonin, 5-Hydroxytryptamine Receptor 4 (5HT4), HTR4 (gene 100135548), sequence (O70528 whole entry, looked up): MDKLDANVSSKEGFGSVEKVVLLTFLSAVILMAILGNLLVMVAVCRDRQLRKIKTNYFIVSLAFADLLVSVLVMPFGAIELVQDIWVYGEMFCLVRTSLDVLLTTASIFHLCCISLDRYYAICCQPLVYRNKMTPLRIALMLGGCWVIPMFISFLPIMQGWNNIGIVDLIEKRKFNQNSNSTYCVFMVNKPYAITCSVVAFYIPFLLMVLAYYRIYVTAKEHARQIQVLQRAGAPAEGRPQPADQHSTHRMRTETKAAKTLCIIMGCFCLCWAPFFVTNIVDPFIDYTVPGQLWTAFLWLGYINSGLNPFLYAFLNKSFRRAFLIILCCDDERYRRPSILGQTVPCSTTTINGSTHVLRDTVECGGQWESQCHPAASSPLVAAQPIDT
mouse Cholecystokinin, CCK2 Receptor (CCKB), Cckbr (gene 12426), sequence (P56481 whole entry, looked up): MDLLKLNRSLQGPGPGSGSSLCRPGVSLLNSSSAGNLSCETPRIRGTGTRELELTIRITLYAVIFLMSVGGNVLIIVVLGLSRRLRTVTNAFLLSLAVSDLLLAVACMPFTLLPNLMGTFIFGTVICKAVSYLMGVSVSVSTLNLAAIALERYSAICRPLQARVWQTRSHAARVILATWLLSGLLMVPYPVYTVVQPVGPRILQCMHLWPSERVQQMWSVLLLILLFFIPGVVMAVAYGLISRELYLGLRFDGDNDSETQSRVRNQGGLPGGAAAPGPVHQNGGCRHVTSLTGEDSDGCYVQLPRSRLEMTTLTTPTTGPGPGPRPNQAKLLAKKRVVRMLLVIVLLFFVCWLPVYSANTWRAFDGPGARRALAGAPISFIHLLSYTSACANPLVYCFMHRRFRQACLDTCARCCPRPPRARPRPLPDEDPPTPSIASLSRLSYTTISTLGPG
rat Serotonin, 5-Hydroxytryptamine Receptor (5HT), Non-Selective Binding, Htr1a (gene 24473), sequence (P19327 whole entry, looked up): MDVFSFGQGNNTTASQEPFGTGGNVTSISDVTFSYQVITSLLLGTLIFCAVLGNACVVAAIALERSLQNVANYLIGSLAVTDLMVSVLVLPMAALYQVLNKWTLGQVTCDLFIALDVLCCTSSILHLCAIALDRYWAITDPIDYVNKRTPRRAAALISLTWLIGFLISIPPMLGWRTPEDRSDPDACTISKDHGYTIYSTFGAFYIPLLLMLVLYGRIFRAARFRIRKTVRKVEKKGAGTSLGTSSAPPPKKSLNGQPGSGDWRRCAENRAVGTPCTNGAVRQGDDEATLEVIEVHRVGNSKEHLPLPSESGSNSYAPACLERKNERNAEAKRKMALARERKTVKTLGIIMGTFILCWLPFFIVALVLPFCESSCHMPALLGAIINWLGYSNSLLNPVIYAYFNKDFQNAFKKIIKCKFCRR

NCCO
outcome [1]: inactive

COc1ccc(S(=O)(=O)N2C(=O)[C@@](c3ccccc3OC)(N3C[C@H](O)C[C@H]3C(=O)N(C)C)c3cc(Cl)ccc32)c(OC)c1
AC50 [2]: 25 µM (active)

CN1CCN(Cc2cc(-c3ccc4[nH]c(=O)oc4c3)co2)[C@@H](c2ccc(F)cc2)C1
AC50 [3]: 8.23 µM (active) | AC50 [4]: 22 µM (active) | AC50 [5]: 0.0493 µM (active) | AC50 [6]: 10.3 µM (active) | AC50 [7]: 22 µM (active)

CC(C)c1ccc(C(=O)N=C(N)N)cc1S(C)(=O)=O
outcome [8]: inactive

CC(=O)C(C)=CC1C(C)=CCCC1(C)C (centres undefined)
outcome [5]: inactive | outcome [8]: inactive

O=C(N[C@@H](Cc1ccccc1)[C@@H](O)C(=O)N1C[C@@H](O)[C@@H](O)C1)c1cc2cc(Cl)ccc2[nH]1
AC50 [4]: 4.96 µM (active) | AC50 [2]: 8.74 µM (active) | outcome [5]: inactive

CNCc1cc(F)ccc1Oc1ccc(Cl)c(Cl)c1
AC50 [8]: 12.2 µM (active)

CC1=C(/C=C/C(C)=C/C=C/C(C)=C/CO)C(C)(C)CCC1
outcome [4]: inactive | outcome [5]: inactive

Oc1ccc2c(c1)OC[C@@H](N1CCC(O)(c3ccc(F)cc3)CC1)[C@H]2O
outcome [3]: inactive | outcome [4]: inactive | outcome [9]: inactive | outcome [7]: inactive | AC50 [8]: 5.17 µM (active)

Cc1nc(C)nc(N2C[C@@H](C)N(c3ccnc([C@@H](C)O)n3)[C@@H](C)C2)n1
outcome [9]: inactive

Oc1ccc2ccccc2c1N=Nc1ccccc1
AC50 [4]: 37.4 µM (active)

CCCCc1ccc2c(n1)[C@@H](c1ccc(OC)cc1C[C@H](C)C(=O)O)[C@H](C(=O)O)[C@H]2c1ccc2c(c1)OCO2
AC50 [2]: 20 µM (active)

Nc1nc(N)c2nc(CNc3ccc(C(=O)N[C@@H](CCC(=O)O)C(=O)O)cc3)cnc2n1
AC50 [4]: 5.21 µM (active)

COc1cc(C=O)ccc1O
outcome [1]: inactive

NC(=O)Cn1c(=O)cc(CCN2CCN(c3nccc4sccc34)CC2)c2ccc(F)cc21
AC50 [3]: 0.0868 µM (active) | AC50 [5]: 0.0315 µM (active) | AC50 [6]: 0.258 µM (active) | AC50 [7]: 0.595 µM (active) | AC50 [10]: 0.167 µM (active)

Cc1nc(-c2ccc3c(c2)CCN(CCC2CCC(NC(=O)/C=C/c4ccc(F)cc4)CC2)CC3)no1 (centres undefined)
outcome [8]: inactive

CCOC(=O)CCC(=O)OCC
outcome [4]: inactive | outcome [6]: inactive | outcome [10]: inactive

CCc1c(C(=O)NN2CCCCC2)nn(-c2ccc(Cl)cc2Cl)c1-c1ccc(Br)cc1
outcome [4]: inactive | outcome [9]: inactive | AC50 [5]: 12 µM (active)

CCCCC(CC)COC(=O)CC(C(=O)OCC(CC)CCCC)S(=O)(=O)O (centres undefined)
AC50 [3]: 17 µM (active) | AC50 [4]: 14.8 µM (active) | AC50 [9]: 36 µM (active) | AC50 [5]: 25 µM (active) | AC50 [7]: 29.2 µM (active) | AC50 [10]: 32.9 µM (active)

COc1cc(S(=O)(=O)O)c(C)cc1N=Nc1c(O)ccc2cc(S(=O)(=O)O)ccc12
AC50 [9]: 41.9 µM (active) | outcome [7]: inactive

CC=Cc1ccc(O)c(OC)c1
outcome [4]: inactive

CCCCCCCCCCC
outcome [1]: inactive

CCCCCCC(=O)OCC
outcome [9]: inactive
